Screening results from PubChem.
LRH-1 inv ag = LRH-1 (NR5A2) inverse agonists, primary screen, cell-based, luminescence, HEK293T, StAR-luciferase reporter; Nuclear receptor subfamily 5 group A member 2 (Homo sapiens), O00482; LRH-1 transfected, 24 h; inhibition, % at 3.6 µM; 0.13% of 360,000 active; AID 602396, 2012;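 active = inhibition above the mean inhibition of all tested compounds plus 3 SD, cut at about 73% in these data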;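 note: 0% = DMSO wells and 100% = reporter-only cells lacking LRH-1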
NCOA2 inhibitor = inhibition of GAL4-SRC2 driven luciferase reporter, primary screen, SRC2 inhibitor project, cell-based, luminescence. Nuclear receptor coactivator 2 (Homo sapiens), Q15596. HEK293 GAL4-SRC2 luciferase reporter. inhibition, % at 9 µM. 0.17% of 370,000 active. AID 651957, 2012;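 active = inhibition above the mean inhibition of all tested compounds plus 3 SD, set per campaign, cut at about 52% in these data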;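 note: 0% = DMSO treated cells and 100% = cells given Gossypol at 36 µM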
Target sequence (Q15596 whole entry, looked up, the tested form may be a part): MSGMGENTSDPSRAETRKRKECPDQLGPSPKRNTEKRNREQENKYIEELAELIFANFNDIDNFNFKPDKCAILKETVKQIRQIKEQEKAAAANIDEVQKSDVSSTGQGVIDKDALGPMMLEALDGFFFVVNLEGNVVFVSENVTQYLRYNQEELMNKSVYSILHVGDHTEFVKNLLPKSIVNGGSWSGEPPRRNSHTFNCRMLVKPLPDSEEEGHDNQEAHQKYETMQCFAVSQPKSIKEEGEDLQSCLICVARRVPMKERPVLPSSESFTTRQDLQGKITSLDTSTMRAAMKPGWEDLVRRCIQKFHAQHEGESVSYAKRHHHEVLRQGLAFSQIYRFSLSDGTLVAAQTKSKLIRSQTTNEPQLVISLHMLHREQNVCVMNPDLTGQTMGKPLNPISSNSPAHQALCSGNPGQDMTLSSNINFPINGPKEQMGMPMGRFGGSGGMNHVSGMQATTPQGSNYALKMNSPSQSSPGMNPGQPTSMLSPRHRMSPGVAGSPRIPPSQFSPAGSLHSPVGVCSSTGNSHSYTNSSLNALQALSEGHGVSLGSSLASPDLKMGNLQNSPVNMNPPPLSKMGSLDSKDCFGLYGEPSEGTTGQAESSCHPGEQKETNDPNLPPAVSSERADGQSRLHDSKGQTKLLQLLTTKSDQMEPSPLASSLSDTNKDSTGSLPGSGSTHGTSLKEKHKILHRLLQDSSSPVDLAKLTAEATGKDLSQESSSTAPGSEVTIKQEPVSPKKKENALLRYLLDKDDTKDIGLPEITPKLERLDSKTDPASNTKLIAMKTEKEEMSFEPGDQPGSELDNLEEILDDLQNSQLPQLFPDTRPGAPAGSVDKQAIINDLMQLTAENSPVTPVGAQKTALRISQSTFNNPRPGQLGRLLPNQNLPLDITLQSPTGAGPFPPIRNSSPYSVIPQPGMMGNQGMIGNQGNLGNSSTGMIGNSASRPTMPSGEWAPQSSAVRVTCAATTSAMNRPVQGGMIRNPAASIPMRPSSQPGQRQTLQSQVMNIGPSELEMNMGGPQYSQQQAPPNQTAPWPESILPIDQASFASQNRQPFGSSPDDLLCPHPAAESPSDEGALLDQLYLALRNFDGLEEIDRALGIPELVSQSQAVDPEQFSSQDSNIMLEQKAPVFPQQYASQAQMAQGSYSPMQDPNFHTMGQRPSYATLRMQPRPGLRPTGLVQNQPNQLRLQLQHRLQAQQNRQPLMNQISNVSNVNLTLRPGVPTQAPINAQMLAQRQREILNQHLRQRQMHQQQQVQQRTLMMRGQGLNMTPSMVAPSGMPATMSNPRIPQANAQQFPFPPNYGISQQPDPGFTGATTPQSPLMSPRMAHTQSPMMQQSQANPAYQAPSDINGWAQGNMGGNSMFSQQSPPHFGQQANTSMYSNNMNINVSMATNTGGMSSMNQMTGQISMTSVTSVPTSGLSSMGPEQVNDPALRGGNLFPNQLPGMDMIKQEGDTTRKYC
NCOA3 inh = SRC3 coactivator transcriptional activity inhibitors, primary screen, cell-based, luminescence | HEK293 GAL4-SRC3 luciferase reporter | inhibition, % at 3.6 µM | 0.17% of 360,000 active | Nuclear receptor coactivator 3 (Homo sapiens), Q9Y6Q9;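 active = inhibition above a per-campaign cutoff, the mean of all compounds plus 3 SD, cut at about 60% in these data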;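 note: 0% = DMSO-treated cells and 100% = gossypol-treated cells at 36 µM; higher means less SRC3-driven luciferase light from the GAL4 reporter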
NR2F2 inh = NR2F2 transcriptional activity inhibitors, primary screen, cell-based, luciferase reporter, HEK293T, luminescence. COUP transcription factor 2 (Homo sapiens), P24468. HEK293T NGFI-A luciferase reporter. inhibition, % at 8.6 µM. 0.7% of 370,000 active. AID 686940, 2013;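 active = inhibition above a per-plate cutoff, mean inhibition of test wells between control levels plus 3 SD, cut at about 38% in these data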;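 note: cells cotransfected with COUP-TFII expression vector driving the NGFI-A reporter; 0% = median of COUP-TF2 test wells and 100% = reporter-only cells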
Gli-Sufu block = Gli-Sufu pathway antagonists, primary screen, luciferase luminescence, Sufu-KO-LIGHT cells, uHTS; Sufu-KO-LIGHT fibroblasts, Gli luciferase reporter luminescence; inhibition, % at 5 µM; 0.74% of 340,000 active; AID 588413, 2011;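 active = inhibition above about 55%, limit read from the data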;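 note: 0% = DMSO-treated cells and 100% = wells with medium but no cells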
SRC1 inh = SRC1 coactivator transcriptional activity inhibitors, primary screen, cell-based, luminescence; Nuclear receptor coactivator 1 (Homo sapiens), Q15788; HEK293 GAL4-SRC1 luciferase reporter; inhibition, % at 3.6 µM; 0.12% of 360,000 active; AID 588354, 2011;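 active = inhibition above the campaign mean plus 3 SD, with each screening campaign given its own cutoff, cut at about 60% in these data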;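 note: 0% = DMSO treated cells and 100% = gossypol at 36 µM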
Numbers without * were called inactive; · = not tested or not shown. Rows were chosen to be rich in hits. Some 1.3% of all compounds tested hit in one or more screens of this group.

SMILES | LRH-1 inv ag | NCOA2 inhibitor | NCOA3 inh | NR2F2 inh | Gli-Sufu block | SRC1 inh
OCC1OC(n2cnc3c(NCc4ccco4)ncnc32)C(O)C1O (stereo not drawn) | 57 | -11 | 63* | -5 | 23 | 51
Cn1c(CNC(=O)CCNC(=O)c2ccccc2F)cc(=O)n(C)c1=O | 18 | 11 | 4 | -5 | 1 | -13
O=C(CSc1nnc(Cc2cccs2)n1-c1ccccc1)Nc1ccccc1-c1ccccc1 | · | 3 | · | 4 | · | ·
COc1ccc(-n2c(COc3ccccc3)nnc2SCc2nc3ccccc3[nH]2)cc1 | · | 2 | · | -3 | · | ·
O=C(Nc1nc(-c2ccccn2)cs1)c1ccc(Cl)s1 | 15 | -20 | 4 | 2 | 76* | 0
O=C(/C=C/c1ccccc1)CC(O)(c1ccccc1)C(F)(F)F (stereo not drawn) | 20 | 40 | 72* | 16 | -5 | 40
COc1cccc(/C=N/Nc2ncnc(Cl)c2N)c1O | -14 | 30 | 66* | -4 | 79* | 2
O=C1c2c(O)ccc(O)c2C(=O)c2c(NCCNCCO)ccc(NCCNCCO)c21 | 35 | -362 | 24 | -35 | 77* | 65*
COC(=O)[C@]1(C)CCC[C@@]2(C)C3CC[C@@]4(C)C[C@]3(CCC21)CC(=O)N4 (stereo partly drawn) | 19 | -8 | 14 | 4 | 30 | -3
COc1ccc(CC(=O)Nc2cccc(-c3nnc(-c4ccccc4)o3)c2)cc1OC | -54 | 61* | 51 | -2 | · | 36
C=CCn1c(SCc2c(C)noc2C)nc2cc(C(=O)O)ccc2c1=O | 3 | 2 | 8 | -6 | 0 | -10
CN(C)Cc1c(C(=O)N/N=C/c2cccc(OCc3c(F)cccc3Cl)c2)nnn1-c1nonc1N | -4 | 13 | -21 | -9 | 67* | 10
O=C(CCNS(=O)(=O)c1ccc(OC(F)(F)F)cc1)NC1CC1 | 2 | -5 | -5 | 11 | 0 | 4
Cc1nc2cc(-c3ccc(Cl)cc3)nn2c(C)c1CCC(=O)NC(C)c1ccc2c(c1)OCCO2 (stereo not drawn) | 2 | 73* | 13 | 26 | 23 | 17
COc1ccc(NC(=O)/C(Cl)=C(/Cl)S(=O)Cc2ccc(Cl)cc2)cn1 (stereo not drawn) | 51 | 64* | 13 | 66* | 46 | -84
CC1CCN(S(=O)(=O)c2ccc3c(c2)C(=NO)c2cc(S(=O)(=O)N4CCC(C)CC4)ccc2-3)CC1 | -6 | -6 | -7 | 16 | -5 | -30
Cc1cc(C=C2C(=O)c3ccccc3C2=O)c(C)n1-c1ccccc1 | -7 | 3 | 85* | 0 | 12 | 2
CCc1ccc(C2=NN(CCC(=O)NC(C)c3ccc4c(c3)OCCO4)C(=O)CC2)cc1 (stereo not drawn) | 21 | 9 | 14 | 12 | 10 | 11
CCCCOCC1CN(CCCC)S(=O)(=O)c2c(Oc3ccc(OC)cc3)cccc2O1 (stereo not drawn) | · | 6 | · | 7 | · | ·
O=C(NCc1ccccc1)OC1CC2CC1[C@H]1CCCCN1C2 (stereo partly drawn) | · | 14 | · | -6 | · | ·
Fc1ccc(Cn2ccc3ccc(-c4ccc5ccn(Cc6ccc(F)cc6F)c5c4)cc32)c(F)c1 | · | 3 | · | -24 | · | ·
CCCN(CCC)c1ncnc2nc[nH]c12 | 27 | 37 | 65* | 25 | -17 | 59
COc1cc(C(=O)N2CCC(N3CCN(C)CC3)CC2)ccc1Nc1ncc2c(n1)N(C)c1ccccc1C(=O)N2C | · | -100 | · | -101 | · | ·
CC(=O)Nc1nc2ncccn2c1-c1ccc(C)cc1 | · | 7 | · | -25 | · | ·
CC(C)(C)C1C/C(=C/c2ccccn2)C(=O)/C(=C/c2ccccn2)C1 (stereo not drawn) | 63 | · | -39 | · | 66* | -189
SMILES | LRH-1 inv ag | NCOA2 inhibitor | NCOA3 inh | NR2F2 inh | Gli-Sufu block | SRC1 inh
Cc1ccc2c(C)nc(Nc3nc(CSc4nc5ccccc5[nH]4)cc(=O)[nH]3)nc2c1 | 8 | -32 | 65* | 0 | 23 | 52
CCc1ccc(-c2nc(CS(=O)CC(=O)NCc3ccccc3)c(C)o2)cc1 (stereo not drawn) | 24 | 55* | -7 | 36 | 23 | 10
CC1CCC(C(C)C)C(OC(=O)Cn2c(-c3ccc(F)cc3)[n+](C)c3ccccc32)C1 (stereo not drawn) | 67 | 36 | 67* | 25 | 81* | 40
CN1C=C/C(=C\c2cc[n+](C)c3ccccc23)c2ccccc21 | 81* | 23 | 38 | 46* | 77* | 53
C/C(=N\NC(=O)c1cc(Br)ccc1O)c1ccccn1 | -31 | 19 | -5 | 2 | 66* | -9
C=CC(=O)NC1CCCCN(C)C1=O (stereo not drawn) | · | -11 | · | -3 | · | ·
Cc1ccc(S(=O)(=O)N2CCOCC2)cc1C(=O)NC1CCN(Cc2ccccc2)CC1 | 5 | -9 | 16 | 16 | 6 | -6
O=C1/C(=C/c2cccnc2)CCC/C1=C\c1cccnc1 | · | 74* | · | 91* | 3 | ·
COc1ccc(N(C(=O)CCl)C(C(=O)NCCc2ccccc2)c2cccs2)cc1Cl (stereo not drawn) | 40 | 48 | 76* | 26 | 96* | 3
CCN1/C(=C/c2ccc3cc(C)ccc3[n+]2CC)Sc2ccc3sccc3c21 | 14 | · | 39 | · | 87* | 31
Cc1ccc(-c2nc3cc(N)ccc3o2)c(C)c1 | -69 | -22 | -72 | -18 | -5 | -103
CC(C)Cn1c(N)c(C(=O)CSc2ccc3c(c2)OCCO3)c(=O)n(C)c1=O | 10 | 9 | 44 | 28 | 64* | 33
CCOC(=O)c1ccc(N=Cc2cnc(N)nc2N)cc1 | 88* | -8 | 2 | 1 | -20 | -2
CCNC(=S)N(Cc1cccs1)Cc1cc2cc(OCC)ccc2[nH]c1=O | 7 | -5 | 3 | 3 | 14 | -13
OC[C@@H]1CN(Cc2ccc(-c3ccccc3)cc2)C[C@H](n2cnc3c(NCc4ccco4)ncnc32)O1 | 54 | 22 | 16 | 52* | · | 16
COc1ccccc1C=CC(=O)C=Cc1ccccc1OC | -6 | 7 | 2 | 50* | -8 | -55
Cc1cccc(-n2c(CNC(=O)c3ccccc3)nnc2SCC(=O)Nc2nccs2)c1 | 85* | 11 | -16 | 14 | -1 | 59
COc1ccc(OC)c(NC(=O)CSc2ncnc3c2cnn3-c2ccccc2Cl)c1 | 3 | · | 24 | · | 76* | 22
COC(=O)COc1ccc(-c2nccc(-c3ccccn3)n2)cc1 | -1 | 61* | 26 | 26 | 29 | 19
O=C(O)Cn1ncc2ccccc2c1=O | 1 | -16 | 14 | -7 | -3 | -6
O=C(/C=C/c1ccc(O)cc1)c1ccccc1 | -22 | -42 | -15 | -22 | -6 | -44
